In paper PMC12820563, “FoxP3 forms a head-to-head dimer in vivo and stabilizes its multimerization on adjacent microsatellites”:
The full ranking holds about 16,000 sequences; the median of “rpm ratio (pull-down/input)” is about 0.5, and the highest 2% start at about 5.5. Only a selection was taken, and the highest values are over-represented in it overall.

Each sequence was assayed against T1, MBP-FoxP3dN (Mus musculus, UniProt Q99JB6 188-423) (assay: PD-seq (MBP pull-down with sequencing); 20 mM Tris-HCl pH 7.5, 100 mM NaCl, 1.5 mM MgCl2, 0.4 uM protein, 0.1 uM dsDNA library, 30 min, room temperature, amylose pull-down; high values mean tight binding). Conditions: protein: recombinant; tags: His6-MBP; chain copies: 2; dsDNA, one strand shown.
T1 sequence: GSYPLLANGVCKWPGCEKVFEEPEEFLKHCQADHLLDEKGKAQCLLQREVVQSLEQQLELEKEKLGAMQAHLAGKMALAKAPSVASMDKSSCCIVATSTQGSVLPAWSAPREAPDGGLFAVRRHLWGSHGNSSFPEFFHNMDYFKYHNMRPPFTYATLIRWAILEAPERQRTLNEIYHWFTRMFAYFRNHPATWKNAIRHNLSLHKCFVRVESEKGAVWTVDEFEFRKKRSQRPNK
In short: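 Binding is the reads-per-million enrichment of pull-down relative to input, pooled across replicates. For this, 0.4 µM His6-MBP-tagged mouse FoxP3 or FoxP1 fragment lacking the N-terminus, made in E. coli, was incubated with 0.1 µM Klenow-filled double-stranded degenerate DNA library for 30 min at room temperature in Tris pH 7.5 buffer with NaCl and MgCl2. Complexes bound to amylose resin were washed three times before proteinase K released the DNA for PCR barcoding and Illumina sequencing.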
“GATGATTGTTCTCCCAGCTGATGAATTTAGATTCTCGAGTAAACAAATTTTCCTAATCTTTCTGTTCAAGCGCCATCTAC” was tested, and the binding signal was 0.815 RPM ratio (pull-down/input). “GATGATTGTTCTCCCAGCTGATGAATTGCGGCATTCGAGTAAACAAATTTTCCTAATCTTTCTGTTCAAGCGCCATCTAC” was tested, and the binding signal was 7.34 RPM ratio (pull-down/input). With “GATGATTGTTCTCCCAGCTGATGAATTTCTCGTCTCGAGTAAACAAATTTTCCTAATCTTTCTGTTCAAGCGCCATCTAC” the binding signal was 0.277 RPM ratio (pull-down/input). For “GATGATTGTTCTCCCAGCTGATGAATTGTAGTTCTCGAGTAAACAAATTTTCCTAATCTTTCTGTTCAAGCGCCATCTAC”, the binding signal was 1.39 RPM ratio (pull-down/input). For “GATGATTGTTCTCCCAGCTGATGAATTTGTTGCCTCGAGTAAACAAATTTTCCTAATCTTTCTGTTCAAGCGCCATCTAC”, the binding signal was 7.02 RPM ratio (pull-down/input). For “GATGATTGTTCTCCCAGCTGATGAATTCTGTTTGTCGAGTAAACAAATTTTCCTAATCTTTCTGTTCAAGCGCCATCTAC”, the binding signal was 6.99 RPM ratio (pull-down/input). With “GATGATTGTTCTCCCAGCTGATGAATTCAATTGTTCGAGTAAACAAATTTTCCTAATCTTTCTGTTCAAGCGCCATCTAC” the binding signal was 3.36 RPM ratio (pull-down/input). For “GATGATTGTTCTCCCAGCTGATGAATTGGGGCATTCGAGTAAACAAATTTTCCTAATCTTTCTGTTCAAGCGCCATCTAC”, the binding signal was 4.3 RPM ratio (pull-down/input). For “GATGATTGTTCTCCCAGCTGATGAATTGCTTCCCTCGAGTAAACAAATTTTCCTAATCTTTCTGTTCAAGCGCCATCTAC”, the binding signal was 0.536 RPM ratio (pull-down/input). With “GATGATTGTTCTCCCAGCTGATGAATTCTCTCCATCGAGTAAACAAATTTTCCTAATCTTTCTGTTCAAGCGCCATCTAC” the binding signal was 0.223 RPM ratio (pull-down/input). For “GATGATTGTTCTCCCAGCTGATGAATTGACTCTCTCGAGTAAACAAATTTTCCTAATCTTTCTGTTCAAGCGCCATCTAC”, the binding signal was 0.425 RPM ratio (pull-down/input). With “GATGATTGTTCTCCCAGCTGATGAATTGCATTTCTCGAGTAAACAAATTTTCCTAATCTTTCTGTTCAAGCGCCATCTAC” the binding signal was 2.75 RPM ratio (pull-down/input). In the case of “GATGATTGTTCTCCCAGCTGATGAATTGCAGACCTCGAGTAAACAAATTTTCCTAATCTTTCTGTTCAAGCGCCATCTAC”, the binding signal was 0.496 RPM ratio (pull-down/input). “GATGATTGTTCTCCCAGCTGATGAATTTCTGTGATCGAGTAAACAAATTTTCCTAATCTTTCTGTTCAAGCGCCATCTAC” was tested, and the binding signal was 0.408 RPM ratio (pull-down/input). In the case of “GATGATTGTTCTCCCAGCTGATGAATTTTGTGTATCGAGTAAACAAATTTTCCTAATCTTTCTGTTCAAGCGCCATCTAC”, the binding signal was 6.55 RPM ratio (pull-down/input). In the case of “GATGATTGTTCTCCCAGCTGATGAATTGTCCCTGTCGAGTAAACAAATTTTCCTAATCTTTCTGTTCAAGCGCCATCTAC”, the binding signal was 0.319 RPM ratio (pull-down/input). “GATGATTGTTCTCCCAGCTGATGAATTTTACGCCTCGAGTAAACAAATTTTCCTAATCTTTCTGTTCAAGCGCCATCTAC” was tested, and the binding signal was 0.506 RPM ratio (pull-down/input). “GATGATTGTTCTCCCAGCTGATGAATTCTCTGCATCGAGTAAACAAATTTTCCTAATCTTTCTGTTCAAGCGCCATCTAC” was tested, and the binding signal was 0.793 RPM ratio (pull-down/input). For “GATGATTGTTCTCCCAGCTGATGAATTCTGGTCGTCGAGTAAACAAATTTTCCTAATCTTTCTGTTCAAGCGCCATCTAC”, the binding signal was 0.464 RPM ratio (pull-down/input). For “GATGATTGTTCTCCCAGCTGATGAATTTTGTCGATCGAGTAAACAAATTTTCCTAATCTTTCTGTTCAAGCGCCATCTAC”, the binding signal was 1.18 RPM ratio (pull-down/input). For “GATGATTGTTCTCCCAGCTGATGAATTAAGTCCGTCGAGTAAACAAATTTTCCTAATCTTTCTGTTCAAGCGCCATCTAC”, the binding signal was 0.307 RPM ratio (pull-down/input). With “GATGATTGTTCTCCCAGCTGATGAATTCATATTGTCGAGTAAACAAATTTTCCTAATCTTTCTGTTCAAGCGCCATCTAC” the binding signal was 1.06 RPM ratio (pull-down/input). With “GATGATTGTTCTCCCAGCTGATGAATTTGCGTCGTCGAGTAAACAAATTTTCCTAATCTTTCTGTTCAAGCGCCATCTAC” the binding signal was 2.28 RPM ratio (pull-down/input). With “GATGATTGTTCTCCCAGCTGATGAATTTGCAAATTCGAGTAAACAAATTTTCCTAATCTTTCTGTTCAAGCGCCATCTAC” the binding signal was 0.496 RPM ratio (pull-down/input). In the case of “GATGATTGTTCTCCCAGCTGATGAATTTGCCCACTCGAGTAAACAAATTTTCCTAATCTTTCTGTTCAAGCGCCATCTAC”, the binding signal was 0.555 RPM ratio (pull-down/input). For “GATGATTGTTCTCCCAGCTGATGAATTAGCCGACTCGAGTAAACAAATTTTCCTAATCTTTCTGTTCAAGCGCCATCTAC”, the binding signal was 0.205 RPM ratio (pull-down/input). “GATGATTGTTCTCCCAGCTGATGAATTGCAGTGCTCGAGTAAACAAATTTTCCTAATCTTTCTGTTCAAGCGCCATCTAC” was tested, and the binding signal was 0.811 RPM ratio (pull-down/input). “GATGATTGTTCTCCCAGCTGATGAATTTTTTTGTTCGAGTAAACAAATTTTCCTAATCTTTCTGTTCAAGCGCCATCTAC” was tested, and the binding signal was 0.472 RPM ratio (pull-down/input). For “GATGATTGTTCTCCCAGCTGATGAATTAGTTGTGTCGAGTAAACAAATTTTCCTAATCTTTCTGTTCAAGCGCCATCTAC”, the binding signal was 6.21 RPM ratio (pull-down/input). “GATGATTGTTCTCCCAGCTGATGAATTGAATTACTCGAGTAAACAAATTTTCCTAATCTTTCTGTTCAAGCGCCATCTAC” was tested, and the binding signal was 1.28 RPM ratio (pull-down/input). For “GATGATTGTTCTCCCAGCTGATGAATTGCATCCATCGAGTAAACAAATTTTCCTAATCTTTCTGTTCAAGCGCCATCTAC”, the binding signal was 5.42 RPM ratio (pull-down/input). In the case of “GATGATTGTTCTCCCAGCTGATGAATTTTTTACCTCGAGTAAACAAATTTTCCTAATCTTTCTGTTCAAGCGCCATCTAC”, the binding signal was 0.228 RPM ratio (pull-down/input). For “GATGATTGTTCTCCCAGCTGATGAATTACTGATTTCGAGTAAACAAATTTTCCTAATCTTTCTGTTCAAGCGCCATCTAC”, the binding signal was 0.523 RPM ratio (pull-down/input). With “GATGATTGTTCTCCCAGCTGATGAATTGCGTGTGTCGAGTAAACAAATTTTCCTAATCTTTCTGTTCAAGCGCCATCTAC” the binding signal was 2.22 RPM ratio (pull-down/input). For “GATGATTGTTCTCCCAGCTGATGAATTCGGCATCTCGAGTAAACAAATTTTCCTAATCTTTCTGTTCAAGCGCCATCTAC”, the binding signal was 7.14 RPM ratio (pull-down/input). “GATGATTGTTCTCCCAGCTGATGAATTTCGCCACTCGAGTAAACAAATTTTCCTAATCTTTCTGTTCAAGCGCCATCTAC” was tested, and the binding signal was 5.74 RPM ratio (pull-down/input).
